About 83,000 compounds went through this panel and 20% of them were active in at least one assay; those are over-represented in the sample as a whole.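 Compound tested at a single concentration for 48 hours in 96-well plates; a percent growth value below 10 was scored as active.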 Values without a mark were called inactive. Calls of active or inactive are those of the source.

For this assay, the system named is HL-60(TB) leukemia. Put plainly: NCI-60 one-dose screen, 48 h (100 = growth as untreated, 0 = no growth, -100 = all killed). Conditions: 10 µM unless noted.
Regarding `CCOC(=O)c1ccc(NCCC(=O)O)cc1`, the growth is 96.4%.
`CCN=C1C=CC(=C(c2ccc(N(CC)CC)cc2)c2ccc(N(CC)CC)cc2)c2ccccc21`: the growth is -31.1% (active).
Regarding `COc1ccccc1NC(=O)n1c(=O)cc(C)c2ccc(O)cc21`, the growth was 105%.
As for `COc1ccc(-c2nn(-c3ccccc3)cc2/C=C/C(=O)OCc2cn(-c3ccc(F)c(Cl)c3)nn2)cc1`, the figure is 83.3%; as for `COc1ccccc1S(=O)(=O)Nc1ccc2c3c(cc(-c4cnn(C5CC5)c4)nc13)C(=O)N2C`, -10% (active).
Take `O=C(NCN1C(=O)c2cccc3cccc(c23)C1=O)N1CCC(Cc2ccccc2)CC1`: the growth is 96.1%.
As for `O=C1c2cc(Cl)ccc2Oc2cc([N+](=O)[O-])ccc2N1c1ccc(F)cc1F`, the figure is 76%; as for `NC1=Nc2ccccc2N(O)N1`, 88.4%.
As for `O=C1COc2ccccc2C(=O)N1CCCCN1CCCCC1`, the figure is 75.3%; as for `COc1ccc(/C=C2\Oc3cc(OCCCN4CCCC4)ccc3C2=O)c(OC)c1`, 96.2%.
